Measurements published in the supplement of paper PMC10849652.
The full data set covers some 7,900 targets. This sample favours those with a hit. About 0.6% of all pairs of compound and target were hits.

Key:
Assay in all cases: log2 fold change, soluble protein after heating vs DMSO (PISA); higher = thermal stabilisation; K562 cells, 10 uM, 30 min; active = over 0.2 and 3.5 SD of the protein, either way, in both replicates (recomputed)
bafetinib = compound: Cc1ccc(NC(=O)c2ccc(CN3CC[C@H](N(C)C)C3)c(C(F)(F)F)c2)cc1Nc1nccc(-c2cncnc2)n1 [bafetinib]
Method in brief: (§1)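 Soluble protein was defined as the supernatant after 21,000xg for 90 min. It came from K562 cells at 2×10^6 cells/mL given 10 μM compound for 30 min, heated in aliquots for 3 min across 48°C-58°C, pooled, and extracted in PBS with 0.5% NP-40 at 4°C, and was quantified by TMTpro 16plex LC-MS/MS with equalised channel sums. Thermal stability against control samples, from duplicates, is reported as log2 fold change.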

[1] = compound: Cc1cccc(CC(=O)N2CCc3c2ccc(-c2cn(C)c4ncnc(N)c24)c3F)n1
Method in brief: as §1

nilotinib = compound: Cc1cn(-c2cc(NC(=O)c3ccc(C)c(Nc4nccc(-c5cccnc5)n4)c3)cc(C(F)(F)F)c2)cn1 [nilotinib]
Method in brief: as §1

[2] = compound: Cc1nc(Nc2n[nH]c3c2CN(C(=O)N[C@H](CN(C)C)c2ccccc2)C3(C)C)c2sccc2n1
Method in brief: as §1

dasatinib = compound: Cc1nc(Nc2ncc(C(=O)Nc3c(C)cccc3Cl)s2)cc(N2CCN(CCO)CC2)n1 [dasatinib]
Method in brief: as §1

[3] = compound: Cc1ncc(-c2ccnc(Nc3ccc(S(C)(=O)=O)cc3)n2)n1C(C)C
Method in brief: as §1

[4] = compound: Cn1cc(-c2ccc3c(c2)CCN3C(=O)Cc2cccc(C(F)(F)F)c2)c2c(N)ncnc21
Method in brief: as §1

[5] = compound: Cn1cc(-c2ccc3nnc(C(F)(F)c4ccc5ncccc5c4)n3n2)cn1
Method in brief: as §1

tipifarnib = compound: Cn1cncc1[C@@](N)(c1ccc(Cl)cc1)c1ccc2c(c1)c(-c1cccc(Cl)c1)cc(=O)n2C [tipifarnib]
Method in brief: as §1

mubritinib = compound: FC(F)(F)c1ccc(/C=C/c2nc(COc3ccc(CCCCn4ccnn4)cc3)co2)cc1 [mubritinib]
Method in brief: as §1

[6] = compound: NC(=O)Nc1cc(-c2cccc(F)c2)sc1C(=O)N[C@H]1CCCNC1
Method in brief: as §1

[7] = compound: NC(=O)c1cnc(N[C@@H]2CCCC[C@@H]2N)nc1Nc1cccc(-n2nccn2)c1
Method in brief: as §1

[8] = compound: NC1(c2ccc(-c3nc4ccn5c(=O)[nH]nc5c4cc3-c3ccccc3)cc2)CCC1
Method in brief: as §1

[9] = compound: NCC(=O)Nc1ccc(-n2nc(C(F)(F)F)cc2-c2ccc3c(ccc4ccccc43)c2)cc1
Method in brief: as §1

entinostat = compound: Nc1ccccc1NC(=O)c1ccc(CNC(=O)OCc2cccnc2)cc1 [entinostat]
Method in brief: as §1

vorinostat = compound: O=C(CCCCCCC(=O)Nc1ccccc1)NO [vorinostat]
Method in brief: as §1

citarinostat = compound: O=C(CCCCCCNC(=O)c1cnc(N(c2ccccc2)c2ccccc2Cl)nc1)NO [citarinostat]
Method in brief: as §1

silmitasertib = compound: O=C(O)c1ccc2c(c1)nc(Nc1cccc(Cl)c1)c1ccncc12 [silmitasertib]
Method in brief: as §1

[10] = compound: O=C1NC(=O)C(c2cnc3ccccn23)=C1c1cn2c3c(cc(F)cc13)CN(C(=O)N1CCCCC1)CC2
Method in brief: as §1

[11] = compound: c1cc(OCCN2CCCCC2)cc(-c2n[nH]c3ccc(-c4nnc[nH]4)cc23)c1
Method in brief: as §1

Measured: log2 fold change

SEC23A (UniProt Q15436)
Chain of UniProt Q15436 (Q15436 whole entry, looked up): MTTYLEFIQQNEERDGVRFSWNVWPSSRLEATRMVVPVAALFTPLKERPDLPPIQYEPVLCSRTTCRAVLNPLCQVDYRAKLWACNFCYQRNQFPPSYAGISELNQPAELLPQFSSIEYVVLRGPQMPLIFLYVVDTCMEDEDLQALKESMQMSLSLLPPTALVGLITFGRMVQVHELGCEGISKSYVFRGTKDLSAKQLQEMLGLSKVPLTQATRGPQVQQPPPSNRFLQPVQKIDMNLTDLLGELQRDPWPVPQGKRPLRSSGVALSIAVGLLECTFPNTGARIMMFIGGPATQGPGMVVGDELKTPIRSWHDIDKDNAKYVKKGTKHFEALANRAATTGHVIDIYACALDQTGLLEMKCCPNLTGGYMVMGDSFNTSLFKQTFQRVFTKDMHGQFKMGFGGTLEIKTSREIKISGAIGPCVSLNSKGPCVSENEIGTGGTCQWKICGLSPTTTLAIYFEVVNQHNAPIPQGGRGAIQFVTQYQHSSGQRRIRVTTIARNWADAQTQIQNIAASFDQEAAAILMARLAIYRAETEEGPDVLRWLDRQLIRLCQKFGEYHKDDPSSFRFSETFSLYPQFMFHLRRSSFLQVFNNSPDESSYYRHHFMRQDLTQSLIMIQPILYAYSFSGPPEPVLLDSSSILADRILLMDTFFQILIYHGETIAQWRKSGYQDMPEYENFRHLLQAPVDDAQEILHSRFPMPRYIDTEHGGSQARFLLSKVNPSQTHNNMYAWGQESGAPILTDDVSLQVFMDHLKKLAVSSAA
inactive: bafetinib -0.011 | [1] 0.024 | nilotinib -0.012 | [2] 0.014 | dasatinib -0.07 | [3] -0.009 | [4] -0.018 | [5] -0.052 | tipifarnib -0.013 | mubritinib -0.002 | [6] -0.004 | [7] 0.064 | [8] -0.066 | [9] -0.015 | entinostat -0.035 | vorinostat -0.02 | citarinostat -0.044 | silmitasertib 0.011 | [10] 0.024 | [11] -0.097

RDH13 (UniProt Q8NBN7)
Chain of UniProt Q8NBN7 (Q8NBN7 whole entry, looked up): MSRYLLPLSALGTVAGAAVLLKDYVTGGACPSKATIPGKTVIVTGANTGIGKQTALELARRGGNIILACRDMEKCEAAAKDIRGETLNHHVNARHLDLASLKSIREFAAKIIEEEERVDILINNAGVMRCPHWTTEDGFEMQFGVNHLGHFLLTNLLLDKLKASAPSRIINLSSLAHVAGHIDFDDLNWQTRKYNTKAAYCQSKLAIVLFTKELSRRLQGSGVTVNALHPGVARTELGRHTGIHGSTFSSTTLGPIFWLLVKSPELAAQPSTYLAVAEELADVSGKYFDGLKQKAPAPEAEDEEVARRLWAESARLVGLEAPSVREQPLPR
inactive: bafetinib -0.068 | [1] -0.03 | nilotinib 0.011 | [2] -0.044 | dasatinib -0.131 | [3] 0.019 | [4] 0.027 | [5] 0.016 | tipifarnib 0.022 | mubritinib -0.032 | [6] -0.038 | [7] -0.049 | [8] -0.064 | [9] -0.055 | entinostat -0.032 | vorinostat 0.002 | citarinostat 0.029 | silmitasertib -0.013 | [10] -0.029 | [11] -0.02

SLC18B1 (UniProt Q6NT16)
Chain of UniProt Q6NT16 (Q6NT16 whole entry, looked up): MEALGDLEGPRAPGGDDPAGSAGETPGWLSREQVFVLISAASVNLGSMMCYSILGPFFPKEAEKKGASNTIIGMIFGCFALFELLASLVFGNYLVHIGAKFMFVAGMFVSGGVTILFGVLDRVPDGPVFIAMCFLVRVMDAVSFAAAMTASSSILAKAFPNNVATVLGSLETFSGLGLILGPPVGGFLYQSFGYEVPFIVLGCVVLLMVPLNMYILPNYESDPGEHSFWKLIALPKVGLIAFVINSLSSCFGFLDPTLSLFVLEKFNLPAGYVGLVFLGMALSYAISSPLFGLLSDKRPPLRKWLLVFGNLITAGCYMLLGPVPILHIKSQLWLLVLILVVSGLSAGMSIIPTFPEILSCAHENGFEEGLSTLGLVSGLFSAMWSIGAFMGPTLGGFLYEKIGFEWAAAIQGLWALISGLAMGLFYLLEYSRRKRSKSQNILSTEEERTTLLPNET
inactive: bafetinib -0.071 | [1] 0 | nilotinib -0.024 | [2] 0.04 | dasatinib 0.063 | [3] -0.016 | [4] 0.034 | [5] 0.198 | tipifarnib -0.029 | mubritinib -0.018 | [6] -0.003 | [7] 0.022 | [8] -0.093 | [9] -0.025 | entinostat 0.038 | vorinostat -0.162 | citarinostat 0.019 | silmitasertib 0.076 | [10] 0.044 | [11] -0.044

RNF187 (UniProt Q5TA31)
Chain of UniProt Q5TA31 (Q5TA31 whole entry, looked up): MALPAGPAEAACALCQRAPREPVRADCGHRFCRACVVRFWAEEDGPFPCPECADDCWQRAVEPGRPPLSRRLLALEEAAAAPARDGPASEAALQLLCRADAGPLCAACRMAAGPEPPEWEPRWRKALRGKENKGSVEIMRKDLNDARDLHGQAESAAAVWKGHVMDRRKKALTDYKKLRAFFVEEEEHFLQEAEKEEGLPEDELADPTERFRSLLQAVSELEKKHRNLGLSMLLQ
inactive: bafetinib 0.009 | [1] 0.088 | nilotinib 0.029 | [2] -0.041 | dasatinib 0.022 | [3] -0.001 | [4] -0.105 | [5] 0.006 | tipifarnib -0.07 | mubritinib 0.102 | [6] 0.004 | [7] -0.056 | [8] -0.033 | [9] 0.07 | entinostat -0.019 | vorinostat 0.095 | citarinostat 0.054 | silmitasertib 0.012 | [10] -0.061 | [11] 0.035

RETREG3 (UniProt Q86VR2)
Chain of UniProt Q86VR2 (Q86VR2 whole entry, looked up): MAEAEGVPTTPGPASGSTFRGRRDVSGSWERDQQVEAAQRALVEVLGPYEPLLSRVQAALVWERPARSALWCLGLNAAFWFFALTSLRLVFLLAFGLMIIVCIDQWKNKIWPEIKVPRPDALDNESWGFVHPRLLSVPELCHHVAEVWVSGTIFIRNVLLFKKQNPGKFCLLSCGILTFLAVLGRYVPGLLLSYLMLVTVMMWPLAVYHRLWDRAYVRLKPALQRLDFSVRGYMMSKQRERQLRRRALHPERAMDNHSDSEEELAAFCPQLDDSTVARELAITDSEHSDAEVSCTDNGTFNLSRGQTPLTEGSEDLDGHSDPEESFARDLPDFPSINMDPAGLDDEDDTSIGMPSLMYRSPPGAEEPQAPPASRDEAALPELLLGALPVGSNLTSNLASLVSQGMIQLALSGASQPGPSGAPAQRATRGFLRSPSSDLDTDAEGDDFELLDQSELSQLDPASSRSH
inactive: bafetinib -0.164 | [1] -0.032 | nilotinib 0.015 | [2] 0.003 | dasatinib -0.045 | [3] 0.033 | [4] -0.007 | [5] 0.11 | tipifarnib -0.034 | mubritinib 0 | [6] 0.046 | [7] -0.033 | [8] -0.047 | [9] 0.048 | entinostat 0.007 | vorinostat -0.045 | citarinostat 0.003 | silmitasertib 0.04 | [10] -0.086 | [11] -0.03

SART3, A0A499FI31
inactive: bafetinib -0.057 | [1] 0.039 | nilotinib -0.02 | [2] -0.189 | dasatinib -0.128 | [4] 0.029 | [5] -0.001 | tipifarnib 0.008 | mubritinib 0.024 | [6] -0.011 | [7] -0.105 | [8] -0.175 | [9] -0.054 | entinostat 0.055 | vorinostat 0.1 | citarinostat 0.098 | silmitasertib 0.114 | [10] -0.136 | [11] -0.02
active: [3] -0.261

RPS27A (UniProt P62979)
inactive: bafetinib 0.147 | [1] 0.023 | nilotinib 0.056 | [2] 0.2 | dasatinib 0.119 | [3] 0.007 | [4] -0.172 | [5] 0 | tipifarnib 0.079 | mubritinib -0.121 | [6] 0.024 | [7] 0.16 | [8] 0.286 | [9] 0.177 | entinostat -0.047 | vorinostat -0.007 | citarinostat -0.211 | silmitasertib 0.05 | [10] 0.064 | [11] -0.06

RRS1 (UniProt Q15050)
Chain of UniProt Q15050 (Q15050 whole entry, looked up): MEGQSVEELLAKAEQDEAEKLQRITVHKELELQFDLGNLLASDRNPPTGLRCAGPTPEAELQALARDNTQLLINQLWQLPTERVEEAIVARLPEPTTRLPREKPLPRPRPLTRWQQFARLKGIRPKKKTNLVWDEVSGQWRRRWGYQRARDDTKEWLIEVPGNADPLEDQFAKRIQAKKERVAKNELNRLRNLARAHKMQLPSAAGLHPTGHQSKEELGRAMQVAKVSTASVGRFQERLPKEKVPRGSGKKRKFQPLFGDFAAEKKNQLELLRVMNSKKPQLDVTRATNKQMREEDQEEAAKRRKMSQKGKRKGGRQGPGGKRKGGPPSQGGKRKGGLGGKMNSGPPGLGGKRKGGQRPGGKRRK
inactive: bafetinib 0.121 | [1] -0.125 | nilotinib -0.024 | [2] 0.073 | dasatinib 0.161 | [3] 0.267 | [4] -0.431 | [5] -0.165 | tipifarnib 0.105 | mubritinib -0.226 | [6] 0.06 | [7] 0.143 | [8] 0.233 | [9] 0.211 | entinostat -0.087 | vorinostat -0.063 | citarinostat -0.081 | silmitasertib 0.291 | [10] 0.438 | [11] -0.107

RBM33 (UniProt Q96EV2)
Chain of UniProt Q96EV2 (Q96EV2 whole entry, looked up): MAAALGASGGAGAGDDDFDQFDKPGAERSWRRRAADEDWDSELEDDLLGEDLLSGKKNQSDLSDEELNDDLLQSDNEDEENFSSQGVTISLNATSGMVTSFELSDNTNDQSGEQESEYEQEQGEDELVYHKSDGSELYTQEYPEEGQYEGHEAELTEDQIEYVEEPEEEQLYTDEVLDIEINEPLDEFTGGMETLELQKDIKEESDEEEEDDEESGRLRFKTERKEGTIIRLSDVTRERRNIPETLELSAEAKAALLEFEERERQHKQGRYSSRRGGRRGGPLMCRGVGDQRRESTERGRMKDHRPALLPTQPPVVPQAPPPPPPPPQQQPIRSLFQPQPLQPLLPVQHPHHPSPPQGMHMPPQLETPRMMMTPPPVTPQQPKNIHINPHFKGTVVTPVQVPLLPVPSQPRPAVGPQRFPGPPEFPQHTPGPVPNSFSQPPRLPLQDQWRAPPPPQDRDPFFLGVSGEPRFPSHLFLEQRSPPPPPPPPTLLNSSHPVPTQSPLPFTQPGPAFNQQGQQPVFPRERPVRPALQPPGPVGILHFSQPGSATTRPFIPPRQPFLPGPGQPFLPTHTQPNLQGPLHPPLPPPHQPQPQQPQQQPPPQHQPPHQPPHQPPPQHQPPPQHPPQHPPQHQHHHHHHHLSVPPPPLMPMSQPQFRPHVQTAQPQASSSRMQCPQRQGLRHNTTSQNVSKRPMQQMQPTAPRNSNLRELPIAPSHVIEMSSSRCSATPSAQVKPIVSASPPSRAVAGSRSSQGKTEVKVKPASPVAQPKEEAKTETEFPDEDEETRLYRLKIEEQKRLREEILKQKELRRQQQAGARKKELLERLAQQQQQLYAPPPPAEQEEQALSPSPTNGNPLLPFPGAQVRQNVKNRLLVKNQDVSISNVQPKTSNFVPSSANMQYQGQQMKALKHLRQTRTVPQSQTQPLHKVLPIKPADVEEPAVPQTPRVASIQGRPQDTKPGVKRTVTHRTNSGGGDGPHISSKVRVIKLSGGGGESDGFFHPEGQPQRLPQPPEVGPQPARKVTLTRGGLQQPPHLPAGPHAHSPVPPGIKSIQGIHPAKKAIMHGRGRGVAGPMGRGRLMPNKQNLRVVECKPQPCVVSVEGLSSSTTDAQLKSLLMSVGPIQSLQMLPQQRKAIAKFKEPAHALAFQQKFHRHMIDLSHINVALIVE
inactive: bafetinib -0.055 | [1] 0.012 | nilotinib -0.036 | [2] -0.143 | dasatinib 0.013 | [3] -0.11 | [4] 0.024 | [5] -0.013 | tipifarnib 0.085 | mubritinib -0.004 | [6] 0.019 | [7] -0.055 | [8] -0.024 | [9] 0.003 | entinostat 0.027 | vorinostat 0.037 | citarinostat 0.042 | silmitasertib 0.038 | [10] -0.003 | [11] -0.046

RBM8A (UniProt Q9Y5S9)
inactive: bafetinib -0.013 | [1] -0.014 | nilotinib -0.047 | [2] -0.063 | dasatinib 0.001 | [3] 0.126 | [4] -0.02 | [5] 0.065 | tipifarnib 0.019 | mubritinib 0.013 | [6] -0.044 | [7] 0.075 | [8] -0.045 | [9] -0.068 | entinostat 0.037 | vorinostat -0.025 | citarinostat 0.03 | silmitasertib 0.011 | [10] -0.019 | [11] -0.076

RCN3 (UniProt Q96D15)
Chain of UniProt Q96D15 (Q96D15 whole entry, looked up): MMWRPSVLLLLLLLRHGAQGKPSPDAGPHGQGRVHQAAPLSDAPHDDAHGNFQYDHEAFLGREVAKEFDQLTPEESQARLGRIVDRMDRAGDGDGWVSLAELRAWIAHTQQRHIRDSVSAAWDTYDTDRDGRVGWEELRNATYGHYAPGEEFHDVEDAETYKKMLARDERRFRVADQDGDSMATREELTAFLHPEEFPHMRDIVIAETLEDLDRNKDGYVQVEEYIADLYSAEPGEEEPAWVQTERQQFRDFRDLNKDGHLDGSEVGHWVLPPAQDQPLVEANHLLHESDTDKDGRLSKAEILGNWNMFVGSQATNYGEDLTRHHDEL
inactive: bafetinib -0.015 | nilotinib 0.015 | [2] -0.011 | dasatinib 0.045 | [3] 0.011 | [4] 0.162 | [5] 0.057 | tipifarnib -0.038 | mubritinib -0.056 | [6] -0.042 | [7] -0.027 | [8] 0.105 | [9] -0.013 | entinostat -0.027 | vorinostat -0.122 | citarinostat -0.063 | silmitasertib -0.002 | [10] -0.039 | [11] 0.12
active: [1] -0.318
